Shiga toxin inh: Shiga toxin inhibition. Vero cells, Shiga toxin protein synthesis inhibition reporter. inhibition, % at 38.7 µM. 290,000 compounds, 9.2% hits. AID 2315; in the data active = inhibition mostly above about 28%, no sharp cut-off; inactive = mostly below about 43%
SARS PLP yeast: inhibitors of SARS-CoV papain-like protease in yeast; S. cerevisiae expressing SARS-CoV PLpro, growth rescue; Potency, µM (top dose mostly 32.9 µM), actives largely listed as activators; 330,000 compounds, 0.19% hits; calls by dose curve; also: nearly all actives have a fitted effect of over 55% in size
Tb PYK inh: inhibitors of Trypanosoma brucei pyruvate kinase | Q57TT1 | TbPYK enzyme, Kinase-Glo Plus ATP luminescence, 45 min | Potency, µM (series often up to 76.8 µM), hits mostly inhibitors | 410,000 compounds, 0.12% hits; also: nearly all actives have a fitted effect of over 50% in size
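Glycolytic pyruvate kinase of T. brucei was incubated with substrate, test compound and 130 uM ADP for 45 minutes at room temperature. Luminescent Kinase-Glo Plus signal was measured after 10 minutes.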
NS1 function inh: blocks influenza NS1 protein function | Potency, µM (series often up to 46.1 µM) | 270,000 compounds, 0.4% hits; calls by dose curve; also: actives are rising curves; nearly all actives have a fitted effect of over 50% in size
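S. cerevisiae expressing influenza A NS1, grown in glucose, washed, then diluted 1:100 into pH 6.0 -URA galactose medium with 23 nl compound. Growth recovery read as OD600; NS1-free strain serves as control.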
CHX counter: counter-screen hit for Shiga toxin inhibitors, cycloheximide. max response, %. cell reporter, cycloheximide protein synthesis inhibition counterscreen. 300,000 compounds, 12% hits. AID 2314; in the data active = max response mostly above about 13%, no sharp cut-off; inactive = mostly below about 14%; also: read at 38.3 µM for the half of the compounds with a filed dose
LmPK inhibitor: LmPK (Leishmania mexicana) enzyme inhibition | 290,000 compounds, 0.37% hits | Q27686 | Potency, µM (titrated, usually from 57.5 µM), hits mostly inhibitors | purified LmPK, Kinase-Glo ATP luminescence, 1 h
Target sequence (Q27686 whole entry, looked up): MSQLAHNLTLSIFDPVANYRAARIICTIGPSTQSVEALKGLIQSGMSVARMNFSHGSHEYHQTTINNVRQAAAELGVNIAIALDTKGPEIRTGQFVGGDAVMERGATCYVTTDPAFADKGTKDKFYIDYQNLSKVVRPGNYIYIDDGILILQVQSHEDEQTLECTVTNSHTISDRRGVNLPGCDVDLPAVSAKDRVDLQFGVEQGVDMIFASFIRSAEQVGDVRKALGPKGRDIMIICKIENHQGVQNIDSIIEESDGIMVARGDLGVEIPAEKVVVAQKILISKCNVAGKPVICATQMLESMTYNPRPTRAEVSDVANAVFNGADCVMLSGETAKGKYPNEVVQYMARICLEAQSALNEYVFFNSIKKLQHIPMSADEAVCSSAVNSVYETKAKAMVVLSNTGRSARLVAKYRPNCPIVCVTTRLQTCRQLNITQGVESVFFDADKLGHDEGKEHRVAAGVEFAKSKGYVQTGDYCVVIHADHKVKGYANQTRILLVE
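qHTS format; LmPK 0.1 nM; substrates PEP 0.5 mM and ADP 0.1 mM. One-hour room-temperature incubation, then coupled luciferase luminescence; 0.5 nM enzyme wells mark activation.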
Numbers stand for hits; . = inactive; ? = inconclusive; / = no result shown; [ ] = another dose, or the depositor's remark. The sample as a whole holds a higher share of hits than the screen did. Unless noted, calls follow the shape of the dose curve; as a rule, active = well fitted curve in the direction sought with a large enough effect; inconclusive = small, poorly fitted or top-dose-only effect, or another doubt; inactive = no such curve, though single readings can be large; an effect the other way counts as inactive or inconclusive.

SMILES | Shiga toxin inh | SARS PLP yeast | Tb PYK inh | NS1 function inh | CHX counter | LmPK inhibitor
O/N=C(/CCc1ccccc1)c1ccc2c(c1)OCCO2 | 75.2 | . | . | . | 37.5 | .
O=C(CCCc1c[nH]c2ccccc12)N1CCOCC1 | . | . | . | . | 19 | .
O=C(Nc1cccc(S(=O)(=O)N2CCOCC2)c1)c1cc2ccccc2o1 | . | . | . | ? | . | .
CCc1ccc2nc(N3CCN(C)CC3)c(C#N)cc2c1 | 17.1 | . | . | . | 22.4 | .
C[C@H](CO)N1C[C@H](C)[C@@H](CN(C)C(=O)Nc2ccc(F)cc2)Oc2ccc(NS(C)(=O)=O)cc2C1=O | / | . | . | / | / | /
COc1ccccc1CNC(=O)C1CC(c2ccccc2[N+](=O)[O-])=NO1 (configuration not stated) | 95.8 | . | . | . | 40.8 | .
CCCc1ccc2oc(C(=O)NCCc3nc(C(=O)OCC)cs3)c(C)c2c1 | 50.2 | . | . | . | 32.4 | .
O=C(NCc1ccco1)C1OCCc2ccccc21 (configuration not stated) | . | . | . | . | . | .
O=C(COc1ccccc1Cl)Nc1ccccc1C(=O)N1CCCCC1 | 84.7 | . | . | . | 43.4 | .
CCOc1nc(C)ccc1-c1noc(-c2ccccc2OC)n1 | . | . | . | . | 24.3 | .
CC(=O)/C=C(\C)N=Nc1c(O)[nH]c2ccccc12 | 56 | . | . | . | 32 | .
O=C(Nc1ccc(N2CCOCC2)c(Cl)c1)c1ccccc1F | 109.1 | . | . | . | 35.2 | .
CC(C)(C)c1ccc(OCCn2ccccc2=O)cc1 | 92.7 | . | . | . | 36.8 | .
CC(C)c1ccc(OCC(=O)NCCO)cc1 | 92.5 | . | . | . | 52.5 | .
COc1ccc(S(=O)(=O)NCC(c2cccnc2)N2CCN(Cc3ccccc3)CC2)cc1C (configuration not stated) | . | . | . | . | . | .
COc1ccc(Cc2nc3ccc(C(=O)N4CCC[C@H]4CO)cc3o2)cc1 | . | . | . | . | . | .
COc1ccccc1CCNC(=O)c1nc(-c2cccs2)no1 | 66.6 | . | . | / | 29.2 | .
CCn1c(=O)n(C2=C(CO)CN(CC3CCCCCCC3)CC2)c2ccccc21 | . | / | / | / | . | /
COc1cccc(CN2C(=NC(=O)CCC3CCCC3)SC3CS(=O)(=O)CC32)c1 (configuration not stated) | . | . | . | . | . | .
CN(C)CCCN(C(=O)c1ccc2c(c1)CCCC2)c1nc2c(F)cccc2s1 | 23.9 | . | . | . | 16.7 | .
COc1cccc(NC(=O)CSc2nc(=O)n(Cc3ccncc3)c3c2CCCC3)c1 | / | . | . | / | / | /
O=C(/C=C/c1cccc([N+](=O)[O-])c1)NC1CC2CCC1C2 (configuration not stated) | . | . | . | . | 19 | .
CC(=O)[C@]1(O)CCC2C3C=C(Cl)C4=CC(=O)C5CC5[C@@]4(C)C3CC[C@]21C (some centres not stated) | / | / | . | / | / | /
O=c1c(N2CCCCC2)coc2ccccc12 | . | . | . | . | 20 | .
CN(C(=O)c1ccc2nc(N)sc2c1)c1ccccc1 | . | . | . | . | . | .
SMILES | Shiga toxin inh | SARS PLP yeast | Tb PYK inh | NS1 function inh | CHX counter | LmPK inhibitor
C[C@@H](NC(=O)[C@@H]1Cc2ccccc2CN1)C(=O)Nc1ccc2c(c1)OCO2 | . | . | . | . | 17.1 | .
CCN=c1scc(-c2ccccc2)n1/N=C/c1ccccn1 | 78.0 | . | . | . | 41.2 | .
Cc1c(C(c2ccc(F)cc2)c2c(C)n(C)n(-c3ccccc3)c2=O)c(=O)n(-c2ccccc2)n1C | . | . | . | . | . | .
CC(C)c1ccc(N(CC(=O)NC2CCCC2)C(=O)CCC(=O)Nc2ccccn2)cc1 | . | . | . | . | . | .
CC(C)(C)C(=O)Nc1nc(-c2ccc3c(c2)OCO3)cs1 | 51 | . | . | . | 24 | .
Oc1c(Cl)cc(C(c2cc(Cl)c(O)c(Cl)c2)C(c2cc(Cl)c(O)c(Cl)c2)c2cc(Cl)c(O)c(Cl)c2)cc1Cl | / | / | / | . | / | /
O=C1/C(=C/c2ccco2)SC(=S)N1CC1CCCO1 (configuration not stated) | 63 | . | . | . | 26 | .
COc1ccc2c(c1)CCc1c(C(=O)N3CCCc4ccccc43)noc1-2 | . | . | . | . | 27 | .
CCCOc1ccccc1C(=O)N1CCNC(=O)C1CC(=O)OC(C)C (configuration not stated) | . | . | . | . | . | .
NCc1ccc(-c2nc3ccccc3o2)cc1 | 93 | . | / | . | 59 | .
O=c1oc2ccccc2c2c1C1O[C@](c3ccsc3)(Cc3ccccc31)O2 | . | .[6.58 µM] | / | . | . | .[11.5 µM]
Cc1cccc2c1-c1sc(C(=O)Nc3cccnc3)cc1CO2 | 42 | . | . | . | 19 | .
COc1ccc(NC(=O)c2ccc3nc(C)sc3c2)cc1 | 129 | . | . | . | 64 | .
O=C(NCC1CCCO1)c1ccc(NC(=O)c2cc(F)c(F)cc2Cl)cc1 (configuration not stated) | . | . | . | . | . | .
CCOC(=O)C1CCN(C(=O)c2cc3c(s2)-c2ccccc2OC3)CC1 | 40.0 | . | . | . | 20.7 | .
CC(C)NC(=O)c1ccc(COCC(F)(F)C(F)F)cc1 | . | . | . | . | . | .
Cc1cc(NS(=O)(=O)c2ccc(N)cc2)nc(C)n1 | / | / | . | / | / | /
N/C(=N\OC(=O)COc1ccc(Cl)cc1Cl)c1cccnc1 | 78.0 | . | . | . | 53.6 | .
Cc1ccc(N2C(=O)SC(N(CC(=O)O)c3cccc(C)c3)C2=O)cc1 (configuration not stated) | 98 | . | . | . | 44 | .
COC(=O)c1ccccc1NC(=O)C1COc2ccccc2O1 (configuration not stated) | 122.1 | . | . | . | 54.6 | .
Cc1cccc(-n2c(CNC(=O)c3ccc(S(=O)(=O)N4CCCC4)cc3)n[nH]c2=S)c1 | . | . | 14µM | . | . | .
COc1ccc2cc(C(C)C(=O)NC3CCC(O)CC3)ccc2c1 (configuration not stated) | . | . | . | . | . | .
CCn1c2c(c(=N)c3c1CCC3)CCC2 | . | . | . | . | . | .
O=C(CN1C(=O)C2CC=CCC2C1=O)Nc1nc2ccccc2s1 (configuration not stated) | 51.8 | . | . | / | 28.4 | .
Cn1nccc1C(=O)Nc1ccc(OC(=O)c2ccnn2C)cc1 | . | . | . | . | . | .
SMILES | Shiga toxin inh | SARS PLP yeast | Tb PYK inh | NS1 function inh | CHX counter | LmPK inhibitor
CCn1cc2nc(SCC(=O)Nc3ccccc3F)n(Cc3ccc(C)cc3)c(=O)c2n1 | / | / | . | / | / | /
NC(=O)C1CCCN(C(=O)c2ccc3nc(Cc4cccc(Cl)c4)oc3c2)C1 (configuration not stated) | . | . | . | . | . | .
Cc1ccc(CSCc2nc3ccccc3[nH]2)cc1 | 66 | . | . | / | 39 | .
COc1ccccc1CNC(=O)/C=C/c1ccc(Br)o1 | . | . | . | / | . | .
O=C(NCc1ccccc1)c1cccc(COc2ccc(Cl)cc2)c1 | 200 | . | . | . | 130 | .
COc1ccc(-c2nc(SCC(=O)NC3CCCCC3)n[nH]2)cc1 | . | . | . | . | 24 | .

Screening data from PubChem BioAssay.
